# Unmarked numbers belong to inactive results. Records with an inconclusive call do not appear. Where a call stands in place of a potency, no number is given. The source made the active and inactive calls. Calls come from the whole dose curve; as a rule, active = well fitted curve in the direction sought with a large enough effect; inconclusive = small, poorly fitted or top-dose-only effect, or another doubt; inactive = no such curve, though single readings can be large; an effect the other way counts as inactive or inconclusive.
# Assay: MultiTox-Fluor Cytotoxicity Assay - LYMP1-003 - Dead Cells (AID 961); note: nearly all actives have a fitted effect of over 70% in size
# Conditions: LYMP1-003 lymphoblastoid cells, dead-cell protease fluorescence; series mostly up to 92.2 µM
# Procedure, shortened: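 LYMP1-003 human lymphoblastoid cells (2500/well) exposed to compound 16 h at 37 C in complete medium; dead-cell protease read with bis-AAF-R110 fluorescence (Ex/Em 485/520) after 60 min at room temperature. Normalized to DMSO and 15 uM tetraoctylammonium bromide; AC50 from Hill fit.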
row,Structure (SMILES),Potency
1,CCCCCCCCCCCC(=O)O,inactive

# Assay: MultiTox-Fluor Cytotoxicity Assay - LYMP1-003 - Live Cells (AID 962);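 note: cytotoxic hits lower the live-cell protease signal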
# Conditions: LYMP1-003 lymphoblastoid cells, MultiTox-Fluor live-cell protease fluorescence; series mostly up to 92.2 µM
# Procedure, shortened: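 qHTS, 1536-well; 2500 cells/well LYMP1-003; 5 hr 37 C settle; cpd 16 hr 37 C; MultiTox-Fluor reagent 60 min RT; live-cell protease fluor. 405/510; Hill-fit AC50; tetraoctylammonium bromide pos. ctrl.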
row,Structure (SMILES),Potency
1,C=CCc1ccc(OC)c(OC)c1,inactive
2,C=C(C)C1CC=C(C)C(O)C1 (configuration not stated),inactive
3,CC1=C2[C@H](/C=C(\C)C(=O)O)CC[C@@H](C)[C@H]2CC1,inactive
4,CCCCCCCCCCCC(=O)O,inactive

# Assay: Cell Viability - LYMP1-003 - Assay at 24 hr (AID 963)
# Conditions: LYMP1-003 lymphoblastoid cell viability; series mostly up to 92.2 µM
# Procedure, shortened: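 Cells seeded at 2500/well, 5 hr at 37 C; compounds added; 24 hr at 37 C; CellTiter-Glo added, 30 min room temperature; luminescence read. Decrease in ATP taken as cytotoxicity, AC50 from Hill modelling.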
row,Structure (SMILES),Potency
1,C=CCc1ccc(OC)c(OC)c1,inactive
2,C=C(C)C1CC=C(C)C(O)C1 (configuration not stated),inactive
3,CC1=C2[C@H](/C=C(\C)C(=O)O)CC[C@@H](C)[C@H]2CC1,inactive
4,CCCCCCCCCCCC(=O)O,inactive

# Assay: Cell Viability - LYMP1-003 - Assay at 40 hr (AID 964); note: nearly all actives have a fitted effect of over 60% in size
# Conditions: LYMP1-003 lymphoblastoid viability; series mostly up to 92.2 µM
# Procedure, shortened: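 Cells were seeded at 2500 per well and incubated 5 hr at 37 C. Compounds were added across a concentration series and left 40 hr at 37 C. CellTiter-Glo was added for 30 min at room temperature before luminescence reading.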
row,Structure (SMILES),Potency
1,C=CCc1ccc(OC)c(OC)c1,inactive
2,C=C(C)C1CC=C(C)C(O)C1 (configuration not stated),inactive
3,CC1=C2[C@H](/C=C(\C)C(=O)O)CC[C@@H](C)[C@H]2CC1,inactive
4,CCCCCCCCCCCC(=O)O,inactive

# Assay: Cell Viability - LYMP2-003 (AID 965);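 note: cells exposed to compounds for 24 h before reading; nearly all actives have a fitted effect of over 50% in size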
# Conditions: LYMP2-003 lymphoblastoid cell viability; series mostly up to 92.2 µM
# Procedure, shortened: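 Seed 2500 lymphoblastoid cells/well; incubate 5 hr, 37 C; add compounds; incubate 24 hr, 37 C; add CellTiter-Glo, 30 min RT; read luminescence. AC50 from Hill fit.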
row,Structure (SMILES),Potency
1,C=CCc1ccc(OC)c(OC)c1,inactive
2,C=C(C)C1CC=C(C)C(O)C1 (configuration not stated),inactive
3,CC1=C2[C@H](/C=C(\C)C(=O)O)CC[C@@H](C)[C@H]2CC1,inactive
4,CCCCCCCCCCCC(=O)O,inactive

# Assay: Cell Viability - LYMP2-009 (AID 968); note: nearly all actives have a fitted effect of over 55% in size
# Conditions: LYMP2-009 lymphoblastoid cell viability; series mostly up to 92.2 µM
row,Structure (SMILES),Potency
1,C=CCc1ccc(OC)c(OC)c1,inactive
2,C=C(C)C1CC=C(C)C(O)C1 (configuration not stated),inactive
3,CC1=C2[C@H](/C=C(\C)C(=O)O)CC[C@@H](C)[C@H]2CC1,inactive
4,CCCCCCCCCCCC(=O)O,inactive

# Assay: Cell Viability - LYMP2-011 (AID 969); note: nearly all actives have a fitted effect of over 60% in size
# Conditions: LYMP2-011 lymphoblastoid cells viability; series mostly up to 92.2 µM
# Procedure, shortened: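 2500 cells/well, 5 hr 37 C; compound added, 24 hr 37 C; CellTiter-Glo 30 min RT; luminescence. qHTS concentration-response, Hill-equation AC50. Tetraoctylammonium bromide positive control.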
row,Structure (SMILES),Potency
1,C=CCc1ccc(OC)c(OC)c1,inactive
2,C=C(C)C1CC=C(C)C(O)C1 (configuration not stated),inactive
3,CC1=C2[C@H](/C=C(\C)C(=O)O)CC[C@@H](C)[C@H]2CC1,inactive
4,CCCCCCCCCCCC(=O)O,inactive

# Assay: Cell Viability - LYMP2-013 (AID 970); note: nearly all actives have a fitted effect of over 55% in size
# Conditions: LYMP2-013 lymphoblastoid cells viability; series mostly up to 92.2 µM
# Procedure, shortened: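 qHTS; 2500 lymphoblastoid cells/well; 5 hr 37 C settle; cpd 24 hr 37 C; CellTiter-Glo, 30 min RT; luminescence. AC50 = Hill fit.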
row,Structure (SMILES),Potency
1,C=CCc1ccc(OC)c(OC)c1,inactive
2,C=C(C)C1CC=C(C)C(O)C1 (configuration not stated),inactive
3,CC1=C2[C@H](/C=C(\C)C(=O)O)CC[C@@H](C)[C@H]2CC1,inactive
4,CCCCCCCCCCCC(=O)O,inactive

# Assay: Cell Viability - LYMP2-015 (AID 971); note: nearly all actives have a fitted effect of over 55% in size
# Conditions: LYMP2-015 lymphoblastoid cell viability; series mostly up to 92.2 µM
# Procedure, shortened: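 Luminescent ATP read-out (CellTiter-Glo) served as the viability measure after lymphoblastoid cells were exposed to compounds for 24 hours at 37 C. Concentration-response data were fitted with the Hill equation to give AC50.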
row,Structure (SMILES),Potency
1,C=CCc1ccc(OC)c(OC)c1,inactive
2,C=C(C)C1CC=C(C)C(O)C1 (configuration not stated),inactive
3,CC1=C2[C@H](/C=C(\C)C(=O)O)CC[C@@H](C)[C@H]2CC1,inactive
4,CCCCCCCCCCCC(=O)O,inactive

# Assay: Cell Viability - LYMP2-017 (AID 972); note: nearly all actives have a fitted effect of over 55% in size
# Conditions: LYMP2-017 lymphoblastoid cell viability; series mostly up to 92.2 µM
# Procedure, shortened: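 2500 cells/well, 5 h 37 C; cpd 24 h 37 C in complete medium; CellTiter-Glo, 30 min RT; luminescence (ATP). AC50 via Hill fit, qHTS.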
row,Structure (SMILES),Potency
1,C=CCc1ccc(OC)c(OC)c1,inactive
2,C=C(C)C1CC=C(C)C(O)C1 (configuration not stated),inactive
3,CC1=C2[C@H](/C=C(\C)C(=O)O)CC[C@@H](C)[C@H]2CC1,inactive
4,CCCCCCCCCCCC(=O)O,inactive
